# Assay results from PubChem BioAssay (NCATS).
# Results filed as inconclusive are left out. Activity calls are given as the source filed them. Unless noted, calls follow the shape of the dose curve; as a rule, active = well fitted curve in the direction sought with a large enough effect; inconclusive = small, poorly fitted or top-dose-only effect, or another doubt; inactive = no such curve, though single readings can be large; an effect the other way counts as inactive or inconclusive.
# Key:
# [1] = biological target: Vitamin D3 receptor (Homo sapiens) (UniProt P11473); assay: qHTS assay for small molecule antagonists of vitamin D receptor signaling (AID 588541; calls by dose curve;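 also: receptor activated by calcitriol during compound treatment; series mostly up to about 77 µM; % is scaled to controls: 0 for no effect and ±100 for the full control effect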)
# Vitamin D3 receptor (Homo sapiens), sequence (P11473 whole entry, looked up): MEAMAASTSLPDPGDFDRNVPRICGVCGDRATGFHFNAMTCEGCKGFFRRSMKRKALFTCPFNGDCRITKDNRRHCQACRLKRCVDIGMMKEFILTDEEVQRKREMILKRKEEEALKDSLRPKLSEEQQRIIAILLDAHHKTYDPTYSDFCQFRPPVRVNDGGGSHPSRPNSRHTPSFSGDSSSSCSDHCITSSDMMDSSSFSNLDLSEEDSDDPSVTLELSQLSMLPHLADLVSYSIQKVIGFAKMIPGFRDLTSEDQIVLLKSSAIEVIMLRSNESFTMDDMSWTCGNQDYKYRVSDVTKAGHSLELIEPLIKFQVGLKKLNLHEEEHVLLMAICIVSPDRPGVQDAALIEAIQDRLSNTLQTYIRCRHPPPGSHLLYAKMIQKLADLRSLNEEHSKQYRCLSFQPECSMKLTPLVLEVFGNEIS
# Procedure, shortened: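 Antagonist-mode beta-lactamase reporter assay: HEK293T VDR-UAS-bla cells were exposed to titrated compound alongside 1-alpha,25-dihydroxyvitamin D3 at 3 nM final for 16 h. Values were normalized to the 50 nM agonist control and DMSO basal, with IC50 and efficacy from Hill equation fits.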
# [2] = biological target: Thyroid hormone receptor beta (Homo sapiens) (UniProt P10828); assay: qHTS assay for small molecule agonists of thyroid hormone receptor beta signaling (AID 588545; calls by dose curve;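 also: 0% = DMSO only and 100% = 10 nM T3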)
# Thyroid hormone receptor beta (Homo sapiens), sequence (P10828 whole entry, looked up): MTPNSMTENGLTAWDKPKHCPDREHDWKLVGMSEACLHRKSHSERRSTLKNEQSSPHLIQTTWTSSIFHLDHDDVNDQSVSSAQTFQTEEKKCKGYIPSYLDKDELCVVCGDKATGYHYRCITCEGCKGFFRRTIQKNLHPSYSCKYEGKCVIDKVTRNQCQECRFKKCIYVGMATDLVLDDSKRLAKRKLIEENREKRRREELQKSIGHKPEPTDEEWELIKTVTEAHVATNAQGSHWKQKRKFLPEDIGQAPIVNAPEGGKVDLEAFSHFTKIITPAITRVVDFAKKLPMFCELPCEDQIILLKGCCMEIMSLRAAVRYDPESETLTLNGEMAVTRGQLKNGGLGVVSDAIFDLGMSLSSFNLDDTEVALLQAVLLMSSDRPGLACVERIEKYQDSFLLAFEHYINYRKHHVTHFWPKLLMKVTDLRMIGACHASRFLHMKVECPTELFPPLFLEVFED
# Procedure, shortened: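 Efficacy and EC50 values derive from Hill fits of qHTS titration data, normalized to 10 nM T3 and DMSO-only wells. HEK 293 reporter cells were stimulated for 18 hrs at 37 C, with beta-lactamase activity measured by CCF4 fluorescence.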
# [3] = qHTS assay for small molecule antagonists of retinoid X receptor alpha signaling (AID 588546; active = well fitted inhibition curve with a large enough effect in the signal ratio, with a control signal flat, not every such curve was filed as active; the % refers to the signal ratio; also: potency is read from the fitted curve at half-maximal effect;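 as to max response: cells stimulated with 9-cis-retinoic acid as agonist; % is scaled to controls: 0 for no effect and ±100 for the full control effect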); details: HEK293T RXRa-UAS-bla, beta-lactamase ratio, antagonist mode; measured here: W530 green channel, cytotoxicity proxy
# Procedure, shortened: (§1)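 Beta-lactamase reporter inhibition, read as CCF4 fluorescence ratio (ex 405, em 460/530 nm) after 2 h at RT. HEK293T UAS-bla cells, 2500/well, were stimulated with 9-cis-RA at 500 or 100 nM final alongside test compound for 18 h at 37 C.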
# [4] = biological target: Retinoic acid receptor RXR-alpha (Homo sapiens) (UniProt P19793); assay: as above; details: HEK293T RXRa-UAS-bla, beta-lactamase ratio, antagonist mode
# Retinoic acid receptor RXR-alpha (Homo sapiens), sequence (P19793 whole entry, looked up): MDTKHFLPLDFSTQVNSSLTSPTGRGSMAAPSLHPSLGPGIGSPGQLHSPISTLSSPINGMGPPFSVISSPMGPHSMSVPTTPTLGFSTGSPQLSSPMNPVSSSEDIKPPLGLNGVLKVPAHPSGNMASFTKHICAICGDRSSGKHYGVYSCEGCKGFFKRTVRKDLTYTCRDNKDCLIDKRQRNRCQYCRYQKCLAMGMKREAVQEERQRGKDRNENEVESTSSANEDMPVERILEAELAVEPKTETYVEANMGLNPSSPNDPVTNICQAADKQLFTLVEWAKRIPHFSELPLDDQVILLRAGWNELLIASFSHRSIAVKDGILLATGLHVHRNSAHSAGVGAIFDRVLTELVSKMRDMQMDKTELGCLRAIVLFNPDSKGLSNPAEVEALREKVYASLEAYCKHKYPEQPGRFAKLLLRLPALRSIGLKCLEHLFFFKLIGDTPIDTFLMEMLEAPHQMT
# Procedure, shortened: as §1
# [5] = qHTS assay for small molecule activators of the nuclear factor-kappa B (NF-kB) signaling pathway (AID 651749; active = well fitted activation curve with a large enough effect in the signal ratio; the % refers to the signal ratio; also: series mostly up to about 77 µM; % of control where 0% means no effect); details: NF-kB-bla ME-180 cells, beta-lactamase FRET ratio, 16 h; activation: stronger effect = higher value
# Procedure, shortened: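 Activation measured after 16 hr compound treatment at 37C, 5% CO2, of 2,000 ME-180 cells/well stably expressing an NF-kB response element–driven beta-lactamase reporter, via FRET-disruption fluorescence.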
# [6] = qHTS assay for environmental chemicals that activate the Aryl hydrocarbon Receptor (AhR) signaling pathway (AID 651777); details: 1A2-DRE human hepatoma cells, luciferase, 24 h; activation: stronger effect = higher value; also: % of control where 0% means no effect; nearly all actives have a fitted effect of over 15% in size
# Procedure, shortened: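 Luminescence (One-Glo, 30 min, room temperature) reports AhR-driven luciferase in stably transfected human hepatoma cells bearing DRE and CYP1A2 promoter. Cells (1,200/well) were treated with compound for 24 hr at 37 C in qHTS format.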
# [7] = biological target: Peroxisome proliferator-activated receptor alpha (Homo sapiens) (UniProt Q07869); assay: qHTS assay for small molecule agonists of the peroxisome proliferator-activated receptor alpha (PPARalpha) signaling pathway (AID 651778); details: PathHunter PPARalpha complementation, chemiluminescence, 6 h; max response: stronger effect = higher value; also: % of control where 0% means no effect
# Peroxisome proliferator-activated receptor alpha (Homo sapiens), sequence (Q07869 whole entry, looked up): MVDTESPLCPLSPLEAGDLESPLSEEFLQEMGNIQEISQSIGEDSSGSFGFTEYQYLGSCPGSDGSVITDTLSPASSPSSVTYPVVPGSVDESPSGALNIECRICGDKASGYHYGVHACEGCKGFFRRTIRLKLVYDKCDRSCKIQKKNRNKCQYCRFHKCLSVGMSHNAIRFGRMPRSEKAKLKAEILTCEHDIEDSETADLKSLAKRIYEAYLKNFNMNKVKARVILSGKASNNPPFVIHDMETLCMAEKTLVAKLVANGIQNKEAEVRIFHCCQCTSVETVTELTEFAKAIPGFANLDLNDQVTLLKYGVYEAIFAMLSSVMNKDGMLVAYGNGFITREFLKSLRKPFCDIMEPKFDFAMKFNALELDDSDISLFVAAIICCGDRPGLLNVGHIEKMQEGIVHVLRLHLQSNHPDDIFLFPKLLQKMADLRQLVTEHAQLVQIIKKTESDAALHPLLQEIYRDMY
# Procedure, shortened: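 Chemiluminescence from complemented enzyme reported PPARalpha activation in cells after 6 hr of compound treatment at 37 C. The detection reagent was incubated for 60 min at room temperature, and compounds were scored as agonists.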
# [8] = qHTS assay for small molecule agonists of the antioxidant response element (ARE) signaling pathway measured by Nrf2-dependant transcriptional activity (AID 720636; active = well fitted curve in the direction sought with a large enough effect in the repeat runs; an effect the other way counts as inactive or inconclusive; also: % of control where 0% means no effect)
# Procedure, shortened: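 Nrf2-dependent transcription read as ONE-Glo luciferase signal from ARE-luc HepG2 reporter cells after 16 hr compound treatment at 37 C, 5% CO2, in assay medium with 1% dialyzed FBS.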
# [9] = qHTS assay for small molecule agonists of the antioxidant response element (ARE) signaling pathway measured by Nrf2-dependant transcriptional activity - cell viability counter screen (AID 720653; active = well fitted curve in the direction sought with a large enough effect in the repeat runs; an effect the other way counts as inactive or inconclusive; also: % is scaled to controls: 0 for no effect and ±100 for the full control effect); details: ARE-bla HepG2 viability, CellTiter-Glo ATP luminescence, 16 h; max response: stronger effect = lower value
# Procedure, shortened: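 Cytotoxicity counter screen: intracellular ATP quantified by CellTiter-Glo luminescence in the same ARE-bla HepG2 plates, after 16 h compound exposure and a 2 h beta-lactamase substrate step.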
# [10] = qHTS assay for cell viability of HEK293 cells (AID 743288); details: ATP luminescence (CellTiter-Glo), 18 h; max response: stronger effect = lower value; also: % is scaled to controls: 0 for no effect and ±100 for the full control effect; nearly all actives have a fitted effect of over 50% in size
# Procedure, shortened: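 ATP luminescence (CellTiter-Glo) reports metabolically competent cell number after parental HEK293 cells, 2,000/well, were treated with DMSO-dissolved compounds for 18 h at 37 C; reagent incubation 30 min, room temperature.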
# [11] = biological target: Nuclear receptor subfamily 1 group I member 2 (Rattus norvegicus) (UniProt Q9R1A7); assay: qHTS assay for small molecule activators of the rat pregnane X receptor (rPXR) signaling pathway (AID 651751; call rule not given here; also: 0% is about no effect); details: rPXR reporter cells, luciferase (One-Glo), 24 h
# Nuclear receptor subfamily 1 group I member 2 (Rattus norvegicus), sequence (Q9R1A7 whole entry, looked up): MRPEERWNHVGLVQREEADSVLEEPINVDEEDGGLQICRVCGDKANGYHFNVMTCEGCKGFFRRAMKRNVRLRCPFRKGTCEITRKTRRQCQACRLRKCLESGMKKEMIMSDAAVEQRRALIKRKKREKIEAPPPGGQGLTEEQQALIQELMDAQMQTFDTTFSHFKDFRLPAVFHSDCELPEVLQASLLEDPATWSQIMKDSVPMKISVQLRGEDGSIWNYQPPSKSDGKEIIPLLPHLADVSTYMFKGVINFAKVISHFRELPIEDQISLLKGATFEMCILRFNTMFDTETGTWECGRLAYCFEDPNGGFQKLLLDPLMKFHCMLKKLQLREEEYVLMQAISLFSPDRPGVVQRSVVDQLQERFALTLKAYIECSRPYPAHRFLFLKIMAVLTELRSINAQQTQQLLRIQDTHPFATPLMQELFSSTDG
# [12] = qHTS assay for small molecule activators of the human pregnane X receptor (PXR) signaling pathway (AID 720659; call rule not given here; also: 0% is about no effect)
# [13] = qHTS assay for small molecule antagonists of peroxisome proliferator-activated receptor delta signaling (AID 588535; active = well fitted inhibition curve with a large enough effect in the signal ratio, with a control signal flat, not every such curve was filed as active; the % refers to the signal ratio;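 as to max response: cells co-treated with a PPAR-delta agonist as stimulator during compound exposure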); details: HEK293T PPARd-UAS-bla, beta-lactamase FRET ratio, 18 h; 460 nm channel
# Procedure, shortened: (§2)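 Titrations were run on PPAR-delta-UAS-bla HEK293T cells in charcoal/dextran-stripped serum, incubated 18 h at 37 C. CCF4 fluorescence (460/530 nm) after 2 h RT; Hill equation yields IC50 and maximal response.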
# [14] = biological target: Peroxisome proliferator-activated receptor delta (Homo sapiens) (UniProt Q03181); assay: as above
# Peroxisome proliferator-activated receptor delta (Homo sapiens), sequence (Q03181 whole entry, looked up): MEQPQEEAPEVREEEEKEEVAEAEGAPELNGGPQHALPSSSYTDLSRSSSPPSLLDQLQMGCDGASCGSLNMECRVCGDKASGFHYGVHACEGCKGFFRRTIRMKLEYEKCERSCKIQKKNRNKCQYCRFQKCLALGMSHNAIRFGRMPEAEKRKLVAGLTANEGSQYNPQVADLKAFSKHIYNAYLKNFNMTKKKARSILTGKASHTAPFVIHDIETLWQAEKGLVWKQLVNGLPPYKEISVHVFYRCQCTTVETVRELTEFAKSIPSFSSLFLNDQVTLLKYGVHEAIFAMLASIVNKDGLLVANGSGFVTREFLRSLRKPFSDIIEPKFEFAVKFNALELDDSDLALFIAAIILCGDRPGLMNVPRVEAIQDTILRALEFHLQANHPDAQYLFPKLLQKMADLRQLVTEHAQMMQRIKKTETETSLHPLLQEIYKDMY
# Procedure, shortened: as §2
# [15] = qHTS assay for small molecule agonists of retinoid X receptor alpha signaling (AID 588544; calls by dose curve; also: potency is read from the fitted curve at half-maximal effect;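 as to activation: 0% = DMSO basal wells and 100% = reference agonist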); details: HEK293T RXRa-UAS-bla, beta-lactamase reporter, 18 h; 530 nm emission
# [16] = biological target: Retinoic acid receptor RXR-alpha (Homo sapiens) (UniProt P19793); assay: as above
# [17] = biological target: Thyroid hormone receptor beta (Homo sapiens) (UniProt P10828); assay: qHTS assay for small molecule antagonists of thyroid hormone receptor beta signaling (AID 588547; active = well fitted inhibition curve with a large enough effect in the signal ratio, with a control signal flat, not every such curve was filed as active; the % refers to the signal ratio;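 also: cells stimulated with 0.4 nM T3 agonist during compound exposure; series mostly up to about 77 µM; % is scaled to controls: 0 for no effect and ±100 for the full control effect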); details: TR-UAS-bla HEK293, beta-lactamase ratio, antagonist mode, 18 h
# Procedure, shortened: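 Inhibition of T3-driven (0.4nM final) beta-lactamase reporter activity was measured over 0.59 nM to 92 uM compound after 18 h at 37 C. The cells were GripTite HEK293 TR-UAS-bla in charcoal/dextran-stripped serum, with CCF4 ratio read-out and IC50 from Hill fits.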
# [18] = qHTS assay for small molecule activators of the p53 signaling pathway (AID 651743; active = well fitted activation curve with a large enough effect in the signal ratio, not every such curve was filed as active; the % refers to the signal ratio; also: series mostly up to about 92 µM; % of control where 0% means no effect); details: HCT-116 p53RE-bla, beta-lactamase FRET ratio, 16 h; activation: stronger effect = higher value
# Procedure, shortened: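 After 16 hours compound treatment at 37 C, HCT-116 cells stably expressing p53RE-driven beta-lactamase were loaded with LiveBLAzer B/G FRET substrate for 2 hours at room temperature. Fluorescence intensity served as the p53 activation read-out.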
# [19] = qHTS assay for cell viability of the p53RE-bla HCT-116 cell line (AID 743292); also: % is scaled to controls: 0 for no effect and ±100 for the full control effect; nearly all actives have a fitted effect of over 55% in size
# Procedure, shortened: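 ATP-based luminescent viability (CellTiter-Glo, 30 min RT) after 16 h compound treatment at 37 C of p53RE-bla HCT-116 cells, seeded at 4,000 cells/well and rested 5 h before dosing.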
# [20] = biological target: Vitamin D3 receptor (Homo sapiens) (UniProt P11473); assay: qHTS assay for small molecule agonists of vitamin D receptor signaling (AID 588543; calls by dose curve;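 also: 0% = DMSO basal and 100% = reference agonist control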)
# Procedure, shortened: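 β-lactamase reporter, VDR-UAS-bla HEK293T, agonist mode. Cells plated 5 h at 37 °C, compound titration 16 h at 37 °C, CCF4 dye 2 h RT, ratio 460/530 nm. Hill fit → EC50, efficacy vs 50 nM 1α,25-(OH)2D3.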
smiles,measurement,setting,value
CCCCCCCCCC[N+](C)(C)Cc1ccccc1,Potency,[1],inactive
same,Potency,[2],inactive
same,max response,[3],16%
same,Potency,[4],35.5 µM (active)
same,activation,[5],4.29% (inactive)
same,activation,[6],0.379% (inactive)
same,max response,[7],7.43% (inactive)
same,Potency,[8],inactive
same,max response,[9],-23% (inactive)
same,max response,[10],-27.5% (inactive)
same,max response,[11],-4.11% (inactive)
same,outcome,[12],inactive
CC(C)(C)c1cc(C(C)(C)C)c(O)c(C(C)(C)C)c1,max response,[13],12%
same,Potency,[14],inactive
same,max response,[15],-17.5%
same,Potency,[16],0.794 µM (active)
same,Potency,[2],inactive
same,activity change % (negative = inhibition),[17],-16.9% (inactive)
same,activation,[18],3.15% (inactive)
same,activation,[6],-0.208% (inactive)
same,max response,[7],7.66% (inactive)
same,Potency,[8],inactive
same,max response,[9],8.43% (inactive)
same,max response,[10],-4.45% (inactive)
same,Potency,[19],inactive
same,max response,[11],-4.2% (inactive)
same,outcome,[12],inactive
CCCCCCCCCCCCCC(=O)OC,max response,[13],-19.8%
same,Potency,[14],inactive
same,max response,[15],0.848%
same,Potency,[16],inactive
same,Potency,[2],inactive
same,max response,[3],-10%
same,max response,[4],-1.05% (inactive)
same,activity change % (negative = inhibition),[17],3.36% (inactive)
same,activation,[5],0.501% (inactive)
same,activation,[6],0.0228% (inactive)
same,max response,[7],0.157% (inactive)
same,Potency,[8],inactive
same,max response,[9],-15.8% (inactive)
same,max response,[10],4.18% (inactive)
same,Potency,[19],inactive
same,max response,[11],2.49% (inactive)
same,outcome,[12],inactive
C=CCOC(=O)CC(C)C,max response,[13],13%
same,Potency,[14],inactive
same,Potency,[1],inactive
same,outcome,[20],inactive
same,max response,[15],-1.51%
same,Potency,[16],inactive
same,Potency,[2],inactive
same,max response,[3],-12.5%
same,max response,[4],1.64% (inactive)
same,activation,[5],-0.542% (inactive)
same,activation,[6],-1.24% (inactive)
same,max response,[7],-0.161% (inactive)
same,Potency,[8],inactive
same,max response,[9],-7.46% (inactive)
same,max response,[10],-9.09% (inactive)
same,Potency,[19],inactive
same,max response,[11],-1.76% (inactive)
same,outcome,[12],inactive
CC/C=C/CCCCCCCCCCOC(C)=O,max response,[13],25.9%
same,Potency,[14],inactive
same,Potency,[1],inactive
same,outcome,[20],inactive
same,max response,[15],-22.5%
same,Potency,[16],inactive
same,Potency,[2],inactive
same,activity change % (negative = inhibition),[17],4.15% (inactive)
same,activation,[6],-0.59% (inactive)
same,max response,[7],-1.44% (inactive)
same,Potency,[8],inactive
same,max response,[9],-0.636% (inactive)
same,max response,[10],-7.88% (inactive)
same,Potency,[19],inactive
same,max response,[11],3.81% (inactive)
same,outcome,[12],inactive
O=C(O)CN(CCO)CCN(CC(=O)O)CC(=O)O,max response,[13],6.54%
same,Potency,[14],inactive
same,Potency,[1],inactive
same,outcome,[20],inactive
same,max response,[15],-15.4%
same,Potency,[16],inactive
same,Potency,[2],inactive
same,max response,[3],-2.45%
same,max response,[4],-2.39% (inactive)
same,activity change % (negative = inhibition),[17],-8.14% (inactive)
same,activation,[18],-0.291% (inactive)
same,activation,[5],-1.52% (inactive)
same,activation,[6],-0.73% (inactive)
same,Potency,[8],inactive
same,max response,[9],-1.05% (inactive)
same,max response,[10],-11.1% (inactive)
same,Potency,[19],inactive
same,max response,[11],1.3% (inactive)
same,outcome,[12],inactive
